Data from ChEMBL document CHEMBL3433997, “St. Jude Leishmania screening dataset” (2016).
“And” between values parts separate entries of the source, which are not always exact repeats. Identical values can stand only once.

target: Glucose transporter (Leishmania mexicana) (UniProt O61059); assay: ST_JUDE_LEISH: Cytotoxicity at 2uM final concentration against transgenic Leishmania Mexicana promastigotes LmGT2 that are glucose transport deficient and complemented with the L. Mexicana glucose transporter 2. Activity is measured by DNA content using SYBR green in vitro; format: functional

For `O=C(Nc1ccccc1C(F)(F)F)NC1CCC(CN2CCC(c3c[nH]c4ccccc34)CC2)CC1` (centres undefined), the inhibition was 2.99% and -1.24%.

Compared with `CCCCCc1cc(O)c2c(c1)OC(C)(C)CC2C1=CCN(Cc2cnc3ccccc3c2)CC1` (centres undefined), `CCCCCC(C)C(C)c1cc(O)c2c3c(c(=O)oc2c1)CN(Cc1ccccc1)CC3` (centres undefined) is lower in inhibition: 0.64% for the first, -0.43% for the second.

First: CO[C@@H]1C[C@@H](C(=O)Nc2ccccc2)N(c2ccc(C#N)c3ccccc23)C1
Second: CC(C)CNCc1ccc(-c2ccc(CN(C(=O)Nc3ccccc3)C3CCN(Cc4ccccc4)CC3)cc2)cc1
The inhibition of the first is lower: 3.78% for the first, 4.94% for the second.

First: CCCCn1c(C)c(C(=O)OCC)c2cc(OC(C)=O)c(Br)cc21
Second: CCCCCCC(C)(C)c1cc(O)c2c(c1)OC(C)(C)c1ccncc1-2
The inhibition of the first is higher: 3.29% for the first, 3.15% for the second.

Compared with `CN(C)CCC(=O)c1ccccc1`, `Cc1ccccc1CNCC(O)c1cccc(C(F)(F)F)c1` (centres undefined) is lower in inhibition: 1.99% for the first, -1.33% for the second.

Going from `CNC(=O)c1ccc2[nH]cc(C3CCN(CC4CCC(NC(=O)/C=C/c5ccccc5Cl)CC4)CC3)c2c1` (centres undefined) to `CS(=O)(=O)Nc1ccc2[nH]cc(C3CCN(CC4CCC(NC(=O)/C=C/c5ccccc5Cl)CC4)CC3)c2c1` (centres undefined), the inhibition falls from 8.45% to -0.23%.

First: C=C[C@H]1CN2CC[C@H]1C[C@H]2[C@H](O)c1ccnc2ccccc12
Second: C/C=C1/CN2CC[C@H]1C[C@H]2[C@H](O)c1ccnc2ccc(O)cc12
The inhibition of the first is higher: 1.5% for the first, -0.61% for the second.

Compared with `Cc1cc2ccc(CNCCc3ccccc3Br)cc2nc1N`, `Cc1ccc(C)c(N2CCN(Cc3ccccc3O)CC2)c1` is lower in inhibition: 3.87% for the first, 2.41% for the second.

Compared with `COc1cccc(CN2CCC(CCOC(c3ccccc3)c3ccccc3)CC2)c1O`, `Cn1cc(CN2CCC(CCOC(c3ccccc3)c3ccccc3)CC2)cn1` is higher in inhibition: -0.42% for the first, 5.33% for the second.

Compared with `COc1ccc(N(c2nc(-c3cc(Cl)ccc3Cl)cs2)C2CCNCC2)cc1`, `Cc1[nH]c2ccccc2c1C1CCN(CC2CCC(NC(=O)/C=C/c3ccc(Cl)c(Cl)c3)CC2)CC1` (centres undefined) is higher in inhibition: 1.62% for the first, 7.15% for the second.

First: CC[C@H]1CN2CCc3cc(OC)c(OC)cc3[C@@H]2C[C@@H]1C[C@H]1NCCc2c1cc(OC)c(O)c2Cl
Second: CC[C@H]1CN2CCc3cc(OC)c(OC)cc3[C@@H]2C[C@@H]1C[C@H]1NCCc2c1cc(OC)c(O)c2I
The inhibition of the first is lower: 89.3% for the first, 90% for the second.

Going from `CC(Cc1ccc(NC(=O)[C@H](C)NCCc2cccc(Cl)c2)cc1)NCCc1cccc(Cl)c1` (some centres undefined) to `CC(Cc1ccc(-c2nc3ccccc3[nH]2)cc1)NCC(O)c1cccc(C(F)(F)F)c1` (centres undefined), the inhibition falls from 0.22% to -0.37%.

Compared with `COC(=O)c1ccc(CC(C)NCC(O)c2cccc(C(F)(F)F)c2)cc1F` (centres undefined), `COc1ccc(CC(C)NCC(O)c2cccc(C(F)(F)F)c2)cc1F` (centres undefined) is lower in inhibition: 2.51% for the first, 0.11% for the second.

Going from `COc1ccc(C=CC(=O)N2CCC(CN3CCC(c4c[nH]c5ccccc45)CC3)CC2)cc1OC` to `O=C(/C=C/c1ccc(Cl)c(Cl)c1)N1CCC(CN2C3CCC2CC(c2c[nH]c4ccccc24)C3)CC1` (centres undefined), the inhibition rises from -0.06% to 0.89%.

First: Cc1[nH]c2cc(F)ccc2c1C1=CCN(CCCCC2(C)C(=O)Nc3ccccc32)CC1 (centres undefined)
Second: Cc1[nH]c2ccccc2c1C1=CCN(CCCCCNC(=O)/C=C/c2ccc(Cl)c(Cl)c2)CC1
The inhibition of the first is lower: 0.15% for the first, 5.48% for the second.

Going from `CC[C@H]1CN2CC[C@@H]1C[C@H]2[C@H](O)c1cc[n+]([O-])c2ccc(OC)cc12` to `CC[C@H]1CN2CC[C@H]1C[C@H]2[C@H](O)c1cc(N2CCCC(CO)C2)nc2ccc(OC)cc12` (some centres undefined), the inhibition rises from -1.06% to 0.11%.

Compared with `CN1CC=C(c2c[nH]c3ccc(C(=O)c4nccs4)cc23)CC1`, `CN1CC=C(C=Cc2c[nH]c3ccccc23)CC1` is higher in inhibition: -1.62% for the first, 3.25% for the second.

Going from `CC(Cc1ccc(OCCCCOc2ccccc2)cc1)NCCCN1CCOCC1` (centres undefined) to `COCC(=O)N(Cc1ccccc1-c1ccc(CNCCc2ccccc2)cc1)C1CCN(Cc2ccccc2)CC1`, the inhibition falls from -0.25% to -3.2%.

Going from `Cc1cccc(N2CCN(Cc3cc(Cl)ccc3O)CC2)c1C` to `CN(c1cc(NC(=O)c2cccs2)ccn1)C1CCN(Cc2cccc(F)c2)CC1`, the inhibition rises from 3.25% to 5.71%.

Compared with `C=Cc1cc(OC)c2c(c1)c(=O)oc1c2cc(OC)c2c(O)ccc([C@H]3O[C@H]([C@H](C)O)[C@H](O)[C@H]3O)c21`, `CCOC(=O)c1ccc(CC(C)NCC(O)c2cccc(C(F)(F)F)c2)cc1` (centres undefined) is lower in inhibition: 8.58% for the first, -0.87% for the second.
